Screening data: PubChem, Sanford-Burnham Center for Chemical Genomics
A selection: hits, their analogues and other compounds. The true share with any hit is near 31%.
CYP2C19 act – cytochrome P450 2C19 (human) activation; P33261; recombinant CYP2C19, luciferin-H EGE luminescence; active compounds read high; 0 = fully inhibited enzyme, 1 = untreated enzyme; activation factor at 5 µM; 96,000 tested, under 10 active; AID 1025;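 active = activation factor of at least 2 at 5 µM in the primary screen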;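 also: 0 = wells with 2.5 mM tranylcypromine and 1 = vehicle-only wells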
CYP2C9 act – activators of human CYP2C9. P11712. recombinant CYP2C9, luciferin-H conversion, luminescence; active compounds read high; factor 1 = untreated enzyme, 0 = blocked. activation factor at 5 µM. 96,000 tested, 1.4% active;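 active = activation factor of 2 or more for CYP2C9 at a 5 µM dose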;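 also: 0 = sulfaphenazole-blocked wells and 1 = vehicle-only wells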
Target sequence (P11712 whole entry, looked up): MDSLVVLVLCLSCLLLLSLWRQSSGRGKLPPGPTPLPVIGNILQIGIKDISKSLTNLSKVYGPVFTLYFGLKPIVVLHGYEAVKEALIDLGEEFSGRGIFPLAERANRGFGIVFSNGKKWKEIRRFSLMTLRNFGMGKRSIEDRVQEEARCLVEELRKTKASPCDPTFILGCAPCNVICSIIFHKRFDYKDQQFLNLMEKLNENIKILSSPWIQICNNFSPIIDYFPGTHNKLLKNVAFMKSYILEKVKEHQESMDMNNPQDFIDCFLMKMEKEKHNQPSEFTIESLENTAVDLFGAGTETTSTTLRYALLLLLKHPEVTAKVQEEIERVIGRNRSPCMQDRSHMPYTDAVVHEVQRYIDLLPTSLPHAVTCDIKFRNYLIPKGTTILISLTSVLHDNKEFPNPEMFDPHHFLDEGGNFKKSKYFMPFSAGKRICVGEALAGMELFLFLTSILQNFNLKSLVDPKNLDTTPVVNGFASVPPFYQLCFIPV
CYP2C19 inhib – inhibitors of human CYP2C19. CYP2C19 Supersomes, luciferin-H EGE luminescence, 30 min. inhibition, % at 5 µM. 96,000 tested, 21% active;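 active = CYP2C19 inhibition above a set limit at 5 µM in the primary screen, cut at about 50% in these data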;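 also: plate controls were negative control wells for no effect and 2.5 mM tranylcypromine positive control for full effect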
PLAP act – human PLAP activation | purified PLAP enzyme, luminescent substrate read-out; active compounds read high | 96,000 tested, 1.2% active | P05187 | AID 696 | activation fold at 20 µM; in the data active = activation fold above about 2
CYP2C9 inh – blocks human cytochrome P450 2C9. P11712. CYP2C9 Supersomes, luciferin-H conversion, luminescence. inhibition, % at 5 µM. 96,000 tested, 20% active. AID 777;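 active = blocking of liver enzyme CYP2C9 beyond about 50% at 5 µM, limit read from the data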
Active calls of the source: *.

Screening Cc1ccc(NC(=O)/C(=C\c2cccc(Br)c2)NC(=O)c2ccco2)cc1 returned CYP2C19 act 1, CYP2C9 act 0.7, CYP2C19 inhib -4, PLAP act 0.8 and CYP2C9 inh 30.
For COC(=O)Cc1c(C)c2ccc(OC(=O)c3ccccc3)cc2oc1=O the results were CYP2C19 act 1, CYP2C9 act 1.1, CYP2C19 inhib 0, PLAP act 0.9 and CYP2C9 inh -9.
Screening COc1cccc(NC(=O)CCCOc2cc(=O)n(C)c3ccccc23)c1 returned CYP2C19 act 0.4, CYP2C9 act 0.8, CYP2C19 inhib 64*, PLAP act 1.2 and CYP2C9 inh 15.
For c1csc(C(c2nnnn2C2CCCC2)N2CCCC3(CCCCC3)C2)c1 (stereo not drawn) the results were CYP2C19 act 0.9, CYP2C9 act 0.4, CYP2C19 inhib 14, PLAP act 1.1 and CYP2C9 inh 56*.
For Cc1ccnc(SCC(=O)N2CCN(c3cccc(Cl)c3)CC2)n1 the results were CYP2C19 act 0, CYP2C9 act 0.7, CYP2C19 inhib 99*, PLAP act 1.5 and CYP2C9 inh 30.
CCNc1nc(Oc2c(Cl)cccc2Cl)cc(C(F)(F)F)n1 was read as CYP2C19 act 0.6, CYP2C9 act 1.3, CYP2C19 inhib 36, PLAP act 0.9 and CYP2C9 inh -25.
Screening O=C(OCc1ccc([N+](=O)[O-])cc1)C1CC(=O)N(c2ccccc2)C1 (stereo not drawn) returned CYP2C19 act 0.6, CYP2C9 act 1.1, CYP2C19 inhib 37, PLAP act 1 and CYP2C9 inh -9.
Screening CCOC(=O)C1=C(c2ccccc2)OC(N)=C(C#N)C1C(C)C (stereo not drawn) returned CYP2C19 act 0.7, CYP2C9 act 0.9, CYP2C19 inhib 32, PLAP act 1 and CYP2C9 inh 10.
For Clc1ccc(OCc2nnc(SCc3nnc(-c4ccccc4)o3)o2)c(Cl)c1 the results were CYP2C19 act 0.1, CYP2C9 act 0.7, CYP2C19 inhib 92*, PLAP act 1.7 and CYP2C9 inh 32.
`CC1=C(OC(=O)c2ccccc2)C(C)(C)C(c2ccc(Br)cc2)OC1=O` (stereo not drawn) gave CYP2C19 act 0.8, CYP2C9 act 0.4, CYP2C19 inhib 19, PLAP act 0.7 and CYP2C9 inh 61*.
COc1cc(C(=O)NCc2nnc(SCC(=O)N3CCc4ccccc43)o2)cc(OC)c1OC was read as CYP2C19 act 0.4, CYP2C9 act 0.2, CYP2C19 inhib 64*, PLAP act 1.2 and CYP2C9 inh 79*.
For CC(Oc1ccc(Cl)cc1)C(=O)Nc1nccs1 (stereo not drawn) the results were CYP2C19 act 0.6, CYP2C9 act 0.6, CYP2C19 inhib 41, PLAP act 1.1 and CYP2C9 inh 37.
Screening N#Cc1c2n(cnc1=O)CCCCC2 returned CYP2C19 act 1, CYP2C9 act 0.9, CYP2C19 inhib -1, PLAP act 1.1 and CYP2C9 inh 6.
For COC(=O)c1[nH]c2cccc(OC)c2c1NC(=O)CCN1CCC(C(N)=O)CC1 the results were CYP2C19 act 1.1, CYP2C9 act 1.1, CYP2C19 inhib -7, PLAP act 1 and CYP2C9 inh -6.
`CCCCCCC1CC(C)(/C(C)=N/NC(N)=O)OC1=O` (stereo not drawn) gave CYP2C19 act 0.9, CYP2C9 act 0.9, CYP2C19 inhib 14, PLAP act 1.3 and CYP2C9 inh 7.
Cc1noc(C)c1C(=O)NCCC1=CCCCC1 was read as CYP2C19 act 0.5, CYP2C9 act 0.7, CYP2C19 inhib 46, PLAP act 1.2 and CYP2C9 inh 31.
`Cc1ccc2c(c1)N(CC(=O)NC1CCC(C)CC1)C(=O)CO2` (stereo not drawn) gave CYP2C19 act 0.4, CYP2C9 act 1.1, CYP2C19 inhib 62*, PLAP act 0.9 and CYP2C9 inh -6.
CCN1C(=O)/C(=C\N2CCCCCC2)SC1=S was read as CYP2C19 act 0.4, CYP2C9 act 0.9, CYP2C19 inhib 56*, PLAP act 1 and CYP2C9 inh 14.
`CCCc1cc(C(=O)Nc2ccccc2SC)no1` gave CYP2C19 act 0.8, CYP2C9 act 4*, CYP2C19 inhib 20, PLAP act 0.9 and CYP2C9 inh -304.
`O=C(CNC(=O)Cn1ccc2ccccc2c1=O)NCCCN1CCCCCC1` gave CYP2C19 act 1.2, CYP2C9 act 1.2, CYP2C19 inhib -17, PLAP act 1.1 and CYP2C9 inh -17.
CCOC(=O)c1cc2sc(C)cc2n1CC(=O)N1CCN(C(=O)c2ccco2)CC1 was read as CYP2C19 act 0.8, CYP2C9 act 0.8, CYP2C19 inhib 17, PLAP act 1.5 and CYP2C9 inh 20.
Screening Cc1cc(C)c2c(n1)sc1c(=O)n(Cc3ccccc3Cl)nnc12 returned CYP2C19 act 0.7, CYP2C9 act 0.8, CYP2C19 inhib 31, PLAP act 1.5 and CYP2C9 inh 20.
CC1CCc2c(sc(NC(=O)CN3CCN(C(=O)c4ccco4)CC3)c2C#N)C1 (stereo not drawn) was read as CYP2C19 act 0.9, CYP2C9 act 0.9, CYP2C19 inhib 10, PLAP act 1.5 and CYP2C9 inh 6.
`CCOC(=O)N1CCN(S(=O)(=O)c2ccc(C)c(C)c2C)CC1` gave CYP2C19 act 0, CYP2C9 act 1.1, CYP2C19 inhib 99*, PLAP act 1.2 and CYP2C9 inh -6.
Screening COc1ccc(CN=C2Nc3ccccc3CS2)cc1 returned CYP2C19 act 0.6, CYP2C9 act 0.8, CYP2C19 inhib 42, PLAP act 1 and CYP2C9 inh 20.
COc1ccc(CCn2c(N3CCN(Cc4ccccc4)CC3)nc3c2c(=O)[nH]c(=O)n3C)cc1 was read as CYP2C19 act 0.4, CYP2C9 act 0.6, CYP2C19 inhib 62*, PLAP act 1.5 and CYP2C9 inh 43.
Screening Cc1cc(NC(=O)c2noc3c2CCCC3)no1 returned CYP2C19 act 1.1, CYP2C9 act 1.1, CYP2C19 inhib -10, PLAP act 1 and CYP2C9 inh -12.
Screening CCCn1c2ccccc2c2nnc(SCC(=O)OCC)nc21 returned CYP2C19 act 0.3, CYP2C9 act 0.8, CYP2C19 inhib 66*, PLAP act 1.2 and CYP2C9 inh 24.
For COc1cc2c(C(=O)N3CCN(c4ccccc4C)CC3)c(C)oc2cc1Br the results were CYP2C19 act 0.4, CYP2C9 act 0.3, CYP2C19 inhib 60*, PLAP act 1.4 and CYP2C9 inh 72*.
CCCN(CCC)CCNS(=O)(=O)c1ccc2c(c1)CCN2C(=O)C1CCC1 was read as CYP2C19 act 0.1, CYP2C9 act 0.6, CYP2C19 inhib 94*, PLAP act 1.7 and CYP2C9 inh 40.
